In PubChem BioAssay AID1745845 (National Center for Advancing Translational Sciences (NCATS), 2022):
Several values for one entry are separate records, joined by “and”; a condition that tells them apart may be missing. Equal values may be shown once. About 2,600 (0.72%) of roughly 360,000 compounds were called active. A call without a number means that no potency is given here. Another 5% or so got no clear call; they are omitted. Calls follow the shape of the dose curve; as a rule, active = well fitted inhibition curve with a large enough effect; inconclusive = small, poorly fitted or top-dose-only effect; inactive = no such curve, though single readings can be large or run the other way. The sample as a whole holds a higher share of actives than the screen did. Some structures have more than one record in an assay (separate samples or runs), and their calls can disagree.

Assay: Primary qHTS for Inhibitors of ATXN expression; also: nearly all actives have a fitted effect of over 55% in size
Conditions: HEK-293 ATXN2-luciferase reporter, luminescence, 24 h; series mostly up to 57 µM
How it was run: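 ATXN2-luciferase reporter cells (luciferase flanked by upstream and downstream ATXN2 gene portions) were treated 24 h at 37 °C with compounds at up to 57 uM. SteadyGlo luminescence gave expression; GF-AFC fluorescence gave viability.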
Potency is read from the fitted curve at half-maximal effect.

SMILES	Potency
COc1ccc(NC(=O)C(=O)NCc2ccco2)cc1	inactive
C/C(=N\NC(=O)Cc1ccc(Cl)cc1)c1ccccn1	3.16 µM (active)
CNC(=O)c1ccsc1NC(=O)c1ccc(S(=O)(=O)N2CCOCC2)cc1	inactive
C=C1CCC2[C@](C)(CO)C(O)CC[C@]2(C)C1CC=C1C(=O)OCC1O (stereo not given in full)	inactive
CCC(=O)N1CCc2cc(S(=O)(=O)NCCC(=O)Nc3cccc(C)c3C)ccc21	inactive
COc1ccc(C(=O)/C=C/Nc2ccccn2)cc1	8.91 µM (active)
CC(C)(C)c1ccc(Oc2ccc(N)cc2)cc1	2.82 µM (active)
Cc1ccccc1CSCCNC(=O)C1CCN(S(=O)(=O)Cc2ccccc2)CC1	inactive
COc1ccc(C(O)c2nc(-c3ccc(OC)nc3)cs2)cc1 (stereo not given)	inactive
CC=CC[C@@H](C)C(=O)[C@H]1C(=O)N[C@@H](C(C)C)C(=O)N(C)CC(=O)N(C)[C@@H](CC(C)C)C(=O)N[C@@H](C(C)C)C(=O)N(C)[C@@H](CC(C)C)C(=O)N[C@@H](C)C(=O)N[C@H](C)C(=O)N(C)[C@@H](CC(C)C)C(=O)N(C)[C@@H](CC(C)C)C(=O)N(C)[C@@H](C(C)C)C(=O)N1C	inactive
CCCCC[C@H](C)N1C[C@@H](COCc2ccccc2)Oc2cc(N3CC[C@@H](N(C)C)C3)ccc2S1(=O)=O	31.6 µM (active)
Cc1cc(-n2nc(C)cc2C)n2ncc(-c3ccccc3)c2n1	inactive
CC(C)(C)NC(=O)NC(=O)COC(=O)Cc1ccc(Cl)cc1Cl	inactive
CCN(CC)CCNC(=O)c1cc(S(C)(=O)=O)ccc1OC	inactive
Cc1ccc(-n2c(SCC(=O)N/N=C/C=C/c3ccccc3[N+](=O)[O-])nc3ccccc3c2=O)cc1	inactive
Cc1cc(NC(=O)/C=C/C(=O)N(c2ccccc2C)C(C(=O)NC2CCCC2)c2ccc(F)cc2)no1 (stereo not given)	10 µM (active)
COC(=O)c1ccc2nc(-c3ccc(OC)c(OC)c3)c(Cc3ccccc3)n2c1	inactive
COc1ccc(OC)c(NC(=O)/C=C/c2ccc(C)o2)c1	inactive
CN(C)S(=O)(=O)c1ccc(Oc2ccc(S(=O)(=O)N(C)C)cc2)cc1	inactive
O=C1NCCc2[nH]c(-c3ccncc3)cc21	6.11 µM (active)
Fc1ccc2[nH]c3c(N4CCN(Cc5ccc6c(c5)OCO6)CC4)ncnc3c2c1	14.1 µM (active)
CNN/C(N=Cc1ccc([N+](=O)[O-])s1)=N\S(=O)(=O)c1cc(C)c(Cl)cc1SCc1ccccc1	inactive
Cc1ccc(CN2CCCn3nc(C(=O)NCc4ccccc4Cl)cc3C2=O)cc1	inactive
CCOC(=O)c1cccc(NC(=O)c2cc(CN3CCCC3)on2)c1	inactive

SMILES	Potency
O=C(Nc1ccccn1)C1CCN(S(=O)(=O)c2ccccc2)CC1	inactive
COc1ccc(OC)c(-c2nc(C(N)=O)c3c(n2)n(-c2ccc4c(c2)OCO4)c(=O)n3C)c1	inactive
Cc1ccc(OCCn2c(CNc3ccccc3C)nc3ccccc32)cc1	inactive
CC(C)CCNC(=O)CSc1nc2ccccc2nc1Cc1ccc(Cl)cc1	inactive
Cc1ccc(C)c(N2CCN(C(=O)C3CCC(CNS(=O)(=O)c4cccs4)CC3)CC2)c1 (stereo not given)	inactive
COc1ccc(C(=O)NC2=NCCS2)c(OC)c1	inactive
COc1ccc(NC(=O)Cn2c(=O)cc(C)c3c(C)nn(-c4cccc(Cl)c4C)c32)cc1OC	inactive
CCc1nc2c(OCc3cccc(OC)c3)cccn2c1N(C)C(=O)C(C)C	inactive
O=C(COc1ccc(Cl)cc1Cl)N/N=C/c1ccccn1	inactive
COc1ccc(NC(=O)CSC2=Nc3ccccc3C3=NC(CC(=O)NCc4ccccc4OC)C(=O)N23)cc1Cl (stereo not given)	inactive
Cc1ccc2nc(-c3ccco3)c(Cc3cccc(Cl)c3)n2c1	inactive
COc1ccc(CCNC(=O)CCc2ccccc2O)cc1OC	inactive
CC1(C)OC(=O)C2=C(C[C@@H](C3CCCCC3)O[C@@H]2c2ccc(Cl)cc2)O1	inactive
O=C(NC1CCCCC1)c1ccc(Cn2c(SCc3ccccc3)nc3cccnc32)cc1	inactive
Cc1ccc(CNC(=O)CCc2c(C)nc3nc(CNC(=O)OC(C)(C)C)nn3c2C)cc1	inactive
CCc1nc2c(cnn2-c2ccc(C)cc2)c(=O)n1-c1ccc(C)cc1	inactive
CCCCS(=O)(=O)c1oc(-c2cccs2)nc1S(=O)(=O)c1ccccc1	3.16 µM (active)
COC(=O)c1cc(OC)ccc1-c1ccc(OC)cc1	inactive
Cc1cc(NC(=O)c2cccc(Cl)c2)ccc1-c1cc2ccccc2oc1=O	inactive
CO[C@@H]1[C@@H](O)[C@H](O)[C@@H](n2c3c(Cl)cccc3c3c4c(c5c6cccc(Cl)c6[nH]c5c32)C(=O)NC4=O)O[C@@H]1CO	0.273 µM (active)
COc1ccc2c(c1)c(=Cc1ccc(N(C)C)cc1)c1cc(-c3ccccc3)[n+](C)n12	8.91 µM (active)
Cc1cc(C)c2nc3nc(C)cc(C)c3c(N)c2c1	25.1 µM (active)
COc1cccc2[nH]c(C(=O)NCCc3ccccc3)cc12	inactive
COc1ccc(NC(=O)Nc2cccc(-c3noc(C)n3)c2)cc1	inactive

SMILES	Potency
CC(O)CNCCOc1cccc(Oc2ccccc2)c1 (stereo not given)	inactive
CC1CCCN(C(=O)CN2C(=O)c3ccccc3S2(=O)=O)C1 (stereo not given)	inactive
Cc1ccc2[nH]c(=O)c(CN(CCCN(C)C)C(=O)Nc3cccc(Cl)c3)cc2c1	15.8 µM (active)
CCOC(=O)c1ccc(-c2ccc3ncnc(N(C)Cc4sccc4C)c3c2)o1	inactive
CN[C@@H]1[C@@H](O)[C@@H](O[C@@H]2[C@H](O)[C@H](O[C@H]3OC(CN)=CC[C@H]3N)[C@@H](N)C[C@H]2N)OCC1(C)O (stereo not given in full)	inactive
O=C(CN1C(=O)c2ccccc2S1(=O)=O)N1CCc2ccccc21	2.51 µM (active)
COc1cccc(-c2cccc(NC(=O)C3CCN(C4CCC4)CC3)c2)c1	inactive
COc1ccc(CNC(=O)CSc2nc3ccccc3nc2Cc2ccccc2)cc1	inactive
COc1ccccc1OCCCn1c(-c2ccc(Cl)cc2)nc2ccccc2c1=O	inactive
Cc1cc(Br)ccc1NC(=O)Cn1cnc2sc(C)c(S(=O)(=O)N3CCN(C)CC3)c2c1=O	inactive
CCCCN(CCCC)CCC(O)c1cc2c(Cl)cc(Cl)cc2c2cc(C(F)(F)F)ccc12 (stereo not given)	inactive and 31.6 µM (active)
CCCn1ccc2c(OCC(=O)NCc3ccc(F)cc3)cccc2c1=O	inactive
O=C(COC(=O)CN1C(=O)C2CCCCC2C1=O)Nc1ccc(F)c(F)c1F (stereo not given)	inactive
O=C1NC(=O)C(=Cc2cccc(C(F)(F)F)c2)S1	inactive
Cc1cccc(C)c1NC(=O)c1ccc(N)cc1	inactive
O=[N+]([O-])c1ccc(C=Nc2ccc(Cl)cc2Cl)s1	12.6 µM (active)
CO[C@H]1C=CO[C@@]2(C)Oc3c(C)c(O)c4c(O)c(c(/C=N/N5CCN(C)CC5)c(O)c4c3C2=O)NC(=O)/C(C)=C\C=C[C@H](C)[C@H](O)[C@@H](C)[C@@H](O)[C@@H](C)[C@H](OC(C)=O)[C@@H]1C	inactive
Cc1cc(Cl)ccc1-c1nc(NCCN(C)C)nc2ccsc12	inactive
Cc1ccc(Cl)cc1NC(=O)CN1CCN(S(=O)(=O)N2CCOCC2)CC1	inactive
NC(=O)C1CCN(C(=O)c2cccc(NC(=O)c3nsc4ccccc34)c2)CC1	inactive
Cc1ccc2nc(CNC(=O)c3ccccc3)[nH]c2c1	inactive
CO[C@H]1O[C@@H]2O[C@@]3(C)CC[C@@H]4[C@@H](C)CC[C@@H]([C@H]1C)[C@@]24OO3	inactive
CC(OC(=O)c1ccc([N+](=O)[O-])cc1)C(=O)NCC1CCCCC1 (stereo not given)	inactive
CC(OC(=O)c1ccc(Cl)cc1O)C(=O)NCCC1=CCCCC1 (stereo not given)	inactive

SMILES	Potency
CCC1CCCCN1Cc1c(O)ccc2c(=O)c(Oc3ccccc3Cl)c(C(F)(F)F)oc12 (stereo not given)	inactive
CC(=O)N1CCCc2cc(S(=O)(=O)N3CCCC(C(=O)N4CCN(c5cccc(Cl)c5)CC4)C3)ccc21 (stereo not given)	28.2 µM (active)
COc1ccc(NC(=O)C2CCCN(S(=O)(=O)c3c(C)[nH]c(=O)[nH]c3=O)C2)c(OC)c1 (stereo not given)	inactive
Cc1cc(C)cc(NC(=O)Cn2c(=O)c3ccccc3n3nncc23)c1	inactive
COC(=O)c1ccccc1NC(=O)c1cc(-c2ccccc2O)no1	inactive
CCOCCCNC(=O)c1cn(CC)c2ccc(S(=O)(=O)N3CCc4ccccc4C3)cc2c1=O	inactive
O=C(OCCN1CCOCC1)c1cccnc1Nc1cccc(C(F)(F)F)c1	inactive
Cc1nn(Cc2ccccc2Cl)c(C)c1NC(=O)Cn1nc([N+](=O)[O-])c(Cl)c1C	inactive
CCCCCc1c(-c2ccc(OC)c(OC)c2)ncn1CCc1ccccc1OC	inactive
COC(=O)[C@@]1(Sc2ccc(C)cc2)CC(=O)N(c2cccc(SC)c2)[C@@H]1c1ccccc1	inactive
C[C@@H]1C[C@@H]2O[C@H]2/C=C\C=C\C(=O)Cc2c(Cl)c(O)cc(O)c2C(=O)O1	4.74 µM (active)
Cc1ccc(S(=O)(=O)N2CCC(C(=O)Nc3cc(C)ccc3C)CC2)cc1	inactive
O=C(N/N=C/c1ccccn1)C12CC3CC(CC(C3)C1)C2	inactive
COc1ccc(CS(=O)/C(Cl)=C(/Cl)C(=O)Nc2ccc(OC)nc2)cc1 (stereo not given)	2.12 µM (active)
Oc1c(Cl)cc(Cl)c(Cl)c1Cc1c(O)c(Cl)cc(Cl)c1Cl	28.2 µM (active)
Cc1nn(-c2ccc(F)cc2)c(-n2cccc2)c1C(=O)N1CCN(c2ccccc2)CC1	inactive
COc1cc(NS(=O)(=O)c2cccs2)cc(OC)c1	inactive
CCOc1cc2[nH]c(=O)n(Cc3ccc(C(=O)NCCN(CC)CC)cc3)c(=O)c2cc1OCC	inactive
Cc1ccc(C)c(N2CCN(C(=O)CCCn3c(=O)c4cccn4c4cccnc43)CC2)c1	inactive
CN(C)CCN(C(=O)C1=COCCO1)c1nc2ccc(Cl)cc2s1	inactive
Fc1ccc2[nH]c3c(N4CCSCC4)ncnc3c2c1	15.8 µM (active)
COc1ccccc1NC(=O)CC(NCCN(C)C)C(=O)O (stereo not given)	inactive
CN(C)CCCN(C(=O)c1ccc(S(=O)(=O)N2CCCCCC2)cc1)c1nc2ccc(Br)cc2s1	31.6 µM (active)
